Potency and affinity values are given separately. Activity calls are given as the source filed them.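 Rule for the calls: active = signal-lowering compounds whose fitted half-maximal concentration is at or below twice the top tested dose in every run; inconclusive = runs disagree, flat 30 to 70% inhibition, or poor curve fit; inactive = the rest.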
What follows are compounds tested against Protein S100-A4 (Homo sapiens) (UniProt P26447) (assay: S100A4-myosin IIA binding inhibitor potency, dose response, biochemical, fluorescence polarization, cherry-picked hits (AID 687001)). Settings: FP, S100A4/TAMRA-myosin IIA peptide binding; series mostly up to 11 µM.
Sequence of Protein S100-A4 (Homo sapiens) (P26447 whole entry, looked up): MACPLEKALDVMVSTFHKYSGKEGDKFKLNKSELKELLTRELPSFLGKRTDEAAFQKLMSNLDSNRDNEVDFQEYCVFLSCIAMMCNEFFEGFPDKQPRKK

outcome, inactive:
COc1ccc(C#Cc2ccc([C@@H]3[C@@H](CO)N4CCCCN(C(=O)Nc5ccc(F)cc5)C[C@@H]34)cc2)cc1, CC(C)n1nccc1N(Cc1ccc(C#N)cc1)S(=O)(=O)c1ccccc1, COc1cc2cnc(-c3ccccc3F)cc2cc1OC, CCCCOc1ccc(S(=O)(=O)N2CCN(c3ccc(N4CCN(CC)CC4)nn3)CC2)cc1, O=C(Nc1ccccc1F)N[C@H]1CC[C@H](CCNC(=O)C2CCCCC2)O[C@H]1CO, COc1ccc(NC(=O)Nc2ccc3c(c2)CC(=O)N([C@@H](C)CO)C[C@@H](C)[C@H](CN(C)Cc2ccccc2)O3)cc1, COc1ccccc1-c1noc2c1C(=O)N(Cc1cn(-c3ccc(Cl)cc3)nn1)CC2, Cc1cccc(Nc2c3c(nc4ccccc24)CCC3)c1, O=C(Nc1nnc(S(=O)(=O)N2CCN(c3ccc(F)cc3)CC2)s1)c1ccccc1, CCNC(=O)C[C@@H]1CC[C@@H](NS(=O)(=O)c2ccc(F)cc2)[C@H](CO)O1, Cc1ccc(C2=N/C(=C\c3ccc(F)cc3)C(=O)N2)cc1, CC1(C)Cc2cccc(OCC(=O)N3CCN(c4cccc(C(F)(F)F)c4)CC3)c2O1, CCOc1cc(S(=O)(=O)N2CCC(c3nc4ccccc4s3)CC2)c(OCC)cc1S(=O)(=O)N1CCCCC1, COc1cc(Cl)ccc1OCc1cc(C(=O)N2CCCCCCC2)no1, COc1ccc(S(=O)(=O)Nc2ccc3c(c2)C(=O)N([C@@H](C)CO)C[C@@H](C)[C@H](CN(C)C(=O)Nc2ccccc2)OCCCC[C@@H](C)O3)cc1, Nc1cc(-c2ccncc2)c[nH]c1=O, COc1ccccc1N1CC(C(=O)Nc2ccc(C)c(S(=O)(=O)N3CCOCC3)c2)CC1=O (centres undefined), CCOc1ccc(OCCC(=O)N(CC(=O)Nc2ccccc2C(F)(F)F)Cc2ccco2)cc1, O=C1[C@H]2[C@@H](c3ccc(F)cc3)N3C(=O)N(c4cccc(Br)c4)C(=O)[C@@]3(Cc3ccccc3)[C@H]2C(=O)N1C1CCCCC1, O=c1[nH][nH]c(=O)c2nc(Nc3ccccc3)ncc12, Cn1c(/C(C#N)=C(\O)c2cc(Cl)sc2Cl)nc2ccccc21, COc1ccccc1NC(=S)NC(=O)Cc1ccccc1, Cc1ccc(S(=O)(=O)NCCC(=O)NCC(=O)Nc2c(C)cccc2C)cc1C, COc1cccc(-c2ccc([C@@H]3[C@H](CO)N4CCCCN(C(=O)c5ccc(F)cc5)C[C@@H]34)cc2)c1, Cc1ccc(S(=O)(=O)N[C@H]2C=C[C@@H](CC(=O)NC3CCCCC3)O[C@@H]2CO)cc1, CCOC1=C2[C@H](c3ccccc3)N(S(=O)(=O)c3ccc(C)cc3)C(C(C)(C)C)[C@H]2C(C#N)(C#N)C(C#N)(C#N)C1 (some centres undefined), C#CCNCCS(=O)(=O)N(Cc1ccc(Br)cc1)[C@@H](CC(C)C)C(=O)O, O=C(c1cnccn1)N1CC(=O)N2[C@H](CO)[C@@H](c3ccc(-c4ccc(F)cc4)cc3)[C@H]2C1, O=C(Cc1c(F)cccc1Cl)Nc1ccccn1, Cc1ccccc1CNS(=O)(=O)c1c(C(=O)N2CCCC2)c(C)n(C)c1C, CN(C)CC(=O)N1CC2(C1)[C@@H](c1ccccc1)[C@@H](CO)N2S(C)(=O)=O, CC(C)NC(=O)N(C)C[C@H]1Oc2ccc(NS(=O)(=O)c3ccc(F)cc3)cc2C(=O)N([C@H](C)CO)C[C@@H]1C, C[C@@H]1CN([C@@H](C)CO)C(=O)CCCn2nncc2CO[C@@H]1CN(C)S(=O)(=O)c1ccccc1, CSc1cccc(NC(=O)C2CCN(S(=O)(=O)c3ccc4c(c3)NC(=O)CO4)CC2)c1, COC(=O)CCC(C)C1CCC2C3CCC4CC(O)CCC4(C)C3=CC(=O)C12C (centres undefined), O=Cc1ccc(N2N=C(c3ccccc3)CC2c2ccccc2)cc1 (centres undefined), Cc1[nH]c(C)c(S(=O)(=O)N2CCN(c3ccccc3F)CC2)c1C(=O)N1CCCCC1, CC(OC(=O)CSCC(=O)Nc1ccc(Cl)cc1)C(=O)N(C)Cc1ccccc1 (centres undefined), CCCCNC(=O)CNC(=S)N(CCCN1CCOCC1)Cc1cccs1
